Experimental data from PubChem BioAssay (NCATS).
Records with an inconclusive call do not appear. The source made the active and inactive calls. The call rests on the fitted dose curve; in most records, active means well fitted curve in the direction sought with a large enough effect; inconclusive means small, poorly fitted or top-dose-only effect, or another doubt; inactive means no such curve, though single readings can be large; an effect the other way counts as inactive or inconclusive.

Legend:
[1] = molecular target: N-terminal Xaa-Pro-Lys N-methyltransferase 1 (Homo sapiens) (UniProt Q9BV86); experiment: qHTS Assay for Inhibitors of N-terminal methyltransferase 1 (NTMT1): LOPAC validation of the NTMT1 SAHH-coupled ThioGlo3 Assay (AID 1347143);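 further: SAH from peptide methylation measured as thiol fluorescence via SAHH coupling and ThioGlo3; nearly all actives have a fitted effect of over 70% in size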; further: potency means the concentration at half of the fitted maximal effect
Sequence of N-terminal Xaa-Pro-Lys N-methyltransferase 1 (Homo sapiens) (Q9BV86 whole entry, looked up): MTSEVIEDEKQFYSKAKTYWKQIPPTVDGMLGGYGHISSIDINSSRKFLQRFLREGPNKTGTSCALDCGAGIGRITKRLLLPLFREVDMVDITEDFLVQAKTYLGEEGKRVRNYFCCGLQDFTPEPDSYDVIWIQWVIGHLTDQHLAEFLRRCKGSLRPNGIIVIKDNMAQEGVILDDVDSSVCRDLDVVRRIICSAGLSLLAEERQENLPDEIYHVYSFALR
Outline: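 NTMT1 125nM + cpds (various conc.), 1 min RT; add SAM 100uM/SAHH 10uM/ThioGlo3 15uM (addition mix). SAHH-coupled thiol detection, Ex340/Em450, t0 and 30 min RT; signal normalized to background. LOPAC 1280-cpd pilot.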

[2] = system: Zika virus NS2B-NS3 protease (unlinked); experiment: Optimization of GU AMC qHTS for Zika virus inhibitors: Unlinked NS2B-NS3 protease assay (AID 1347151); further: nearly all actives have a fitted effect of over 80% in size; further: potency means the concentration at half of the fitted maximal effect
Outline: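 Percent inhibition is derived from the 15-min change in AMC fluorescence, normalized against no-inhibitor and no-enzyme controls, then fitted to a 4-parameter Hill curve. Aprotinin was the intraplate control.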

[3] = system: Zika virus NS2B-NS3 protease; experiment: Primary screen GU AMC qHTS for Zika virus inhibitors (AID 1347154); further: nearly all actives have a fitted effect of over 70% in size
Outline: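 Fluorogenic AMC-substrate cleavage by noncovalent NS2B-NS3 protease complex (25 nM, pH 8.0 Tris buffer with Tween 20) followed for 15 minutes at room temperature (~20% conversion). Percent inhibition from ex340/em450 signal change, fitted by 4-parameter Hill equation.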

[4] = system: Zika virus NS2B-NS3 protease (unlinked complex); experiment: Primary screen GU Rhodamine qHTS for Zika virus inhibitors: Unlinked NS2B-NS3 protease assay (AID 1347159); further: nearly all actives have a fitted effect of over 60% in size
Outline: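 Percent inhibition came from the 15-min rise in Rhodamine110 fluorescence (1.5 microM substrate, ~15% conversion), normalized to no-inhibitor and no-enzyme wells and Hill-fitted. Unlinked protease, 25 nM, pH 8.0 Tris buffer; compounds up to 114 microM, 15-min preincubation.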

[5] = system: Zika virus NS2B-NS3 protease (linked construct); experiment: Primary screen NINDS Rhodamine qHTS for Zika virus inhibitors (AID 1347160); further: nearly all actives have a fitted effect of over 55% in size
Outline: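 Rhodamine110-peptide cleavage (1.5 µM substrate) by 25 nM linked NS2B-NS3 enzyme at pH 8.0 (Tris, Tween 20), after 15 min RT preincubation with compounds; 15-min fluorescence change normalized to controls and Hill-fitted.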

[6] = molecular target: Lysine-specific demethylase 5B (Homo sapiens) (UniProt Q9UGL1); experiment: Optimization screen for KDM5B Histone Demethylases FDH coupled qHTS against the LOPAC library (AID 1347166)
Sequence of Lysine-specific demethylase 5B (Homo sapiens) (Q9UGL1 whole entry, looked up): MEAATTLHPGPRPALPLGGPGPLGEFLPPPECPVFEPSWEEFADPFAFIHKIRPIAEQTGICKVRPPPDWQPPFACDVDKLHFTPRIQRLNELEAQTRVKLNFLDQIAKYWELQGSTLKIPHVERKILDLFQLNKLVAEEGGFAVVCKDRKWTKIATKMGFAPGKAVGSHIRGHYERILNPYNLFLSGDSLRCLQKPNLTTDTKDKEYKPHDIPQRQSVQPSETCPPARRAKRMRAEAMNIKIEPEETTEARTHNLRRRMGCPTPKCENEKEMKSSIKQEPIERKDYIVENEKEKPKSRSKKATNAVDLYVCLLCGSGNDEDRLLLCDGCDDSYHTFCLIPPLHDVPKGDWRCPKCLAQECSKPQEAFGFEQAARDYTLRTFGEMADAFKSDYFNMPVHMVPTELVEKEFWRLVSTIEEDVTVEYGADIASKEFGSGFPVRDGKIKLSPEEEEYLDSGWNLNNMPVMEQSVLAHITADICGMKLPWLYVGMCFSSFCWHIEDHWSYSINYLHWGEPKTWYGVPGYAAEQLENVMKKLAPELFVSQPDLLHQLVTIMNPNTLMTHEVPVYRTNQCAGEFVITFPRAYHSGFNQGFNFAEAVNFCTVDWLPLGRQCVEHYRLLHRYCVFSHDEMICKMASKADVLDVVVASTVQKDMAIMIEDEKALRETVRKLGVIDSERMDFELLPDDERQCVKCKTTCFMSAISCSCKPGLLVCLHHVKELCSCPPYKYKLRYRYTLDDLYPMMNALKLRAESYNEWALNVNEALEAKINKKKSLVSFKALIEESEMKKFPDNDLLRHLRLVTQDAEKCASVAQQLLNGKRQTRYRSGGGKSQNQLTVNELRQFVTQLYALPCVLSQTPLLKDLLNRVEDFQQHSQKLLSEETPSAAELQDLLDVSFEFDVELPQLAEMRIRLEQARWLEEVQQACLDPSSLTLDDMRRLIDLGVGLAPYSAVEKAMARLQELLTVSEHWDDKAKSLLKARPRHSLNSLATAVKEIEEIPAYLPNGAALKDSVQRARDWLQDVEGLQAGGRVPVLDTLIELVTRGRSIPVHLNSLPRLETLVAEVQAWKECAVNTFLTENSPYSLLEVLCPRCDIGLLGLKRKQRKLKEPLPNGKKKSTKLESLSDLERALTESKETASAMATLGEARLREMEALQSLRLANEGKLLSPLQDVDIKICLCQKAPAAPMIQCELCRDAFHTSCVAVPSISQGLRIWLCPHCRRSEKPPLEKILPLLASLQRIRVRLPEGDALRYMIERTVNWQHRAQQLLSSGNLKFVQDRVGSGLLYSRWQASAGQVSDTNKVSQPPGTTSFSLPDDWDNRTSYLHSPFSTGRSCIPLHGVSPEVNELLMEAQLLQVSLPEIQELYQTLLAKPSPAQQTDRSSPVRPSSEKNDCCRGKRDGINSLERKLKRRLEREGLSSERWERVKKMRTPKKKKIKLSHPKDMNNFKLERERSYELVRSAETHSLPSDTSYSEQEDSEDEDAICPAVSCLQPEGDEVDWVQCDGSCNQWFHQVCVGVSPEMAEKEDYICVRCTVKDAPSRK
Outline: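 KDM5BDeltaAP (200nM final) in 50mM HEPES pH 7.5, 0.01% Tween-20 was preincubated with compound for 10 min at room temperature. A substrate mix of 12.5uM H3K4Me3, 25uM a-ketoglutarate, ascorbate, Fe2+, NAD+ and formaldehyde dehydrogenase was then added. NADH fluorescence (340/450 nm) was read initially and after 30 min.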

[7] = qHTS of pediatric cancer cell lines to identify multiple opportunities for drug repurposing: Confirmatory screen for RD cells (AID 1347124);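 further: cells exposed to compound for 48 h before viability readout; nearly all actives have a fitted effect of over 65% in size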; further: potency means the concentration at half of the fitted maximal effect
Outline: (§1)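 Cells (500-1,000/well) rested 5 h, then received compounds for 48 h; metabolically active cells were measured by CellTiter-Glo luminescence. Final concentrations spanned up to 46 µM (MIPE, 11-point) or 0.59 nM-46 µM (NPC, 8-point) in primary screens, 11-point in follow-ups.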

[8] = qHTS of pediatric cancer cell lines to identify multiple opportunities for drug repurposing: Confirmatory screen for Rh18 cells (AID 1347125); further: nearly all actives have a fitted effect of over 55% in size
Outline: as §1

[9] = qHTS of pediatric cancer cell lines to identify multiple opportunities for drug repurposing: Confirmatory screen for Rh30 cells (AID 1347126); further: nearly all actives have a fitted effect of over 55% in size
Outline: as §1

[10] = qHTS of pediatric cancer cell lines to identify multiple opportunities for drug repurposing: Confirmatory screen for Saos-2 cells (AID 1347127); further: nearly all actives have a fitted effect of over 60% in size
Outline: as §1

[11] = qHTS of pediatric cancer cell lines to identify multiple opportunities for drug repurposing: Confirmatory screen for OHS-50 cells (AID 1347128);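 further: compound exposure lasted 48 h at 37 degrees C; nearly all actives have a fitted effect of over 55% in size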
Outline: as §1

[12] = qHTS of pediatric cancer cell lines to identify multiple opportunities for drug repurposing: Confirmatory screen for SK-N-SH cells (AID 1347129);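 further: cells exposed to compound for 48 h before viability read; nearly all actives have a fitted effect of over 60% in size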
Outline: as §1

Measured: Potency

CCCCc1ncc(/C=C(\Cc2cccs2)C(=O)O)n1Cc1ccc(C(=O)O)cc1
inactive: [1] | [2] | [3] | [4] | [5]

COC(=O)C1=C(C)NC(C)=C(C(=O)OC)C1c1ccccc1[N+](=O)[O-]
active: [1] 12.6 µM
inactive: [2] | [3]

COc1ccc(Cl)cc1C(=O)NCCc1ccc(S(=O)(=O)NC(=O)NC2CCCCC2)cc1
inactive: [1] | [2] | [3] | [5] | [6]

CSc1ccc2c(c1)N(CCC1CCCCN1C)c1ccccc1S2 (stereo unspecified)
inactive: [2] | [3] | [6]
active: [1] 44.7 µM

NC(N)=NCCC[C@H](N)C(=O)O
inactive: [1] | [2] | [3] | [6]

O=C1N=C(O)CN1/N=C/c1ccc(-c2ccc([N+](=O)[O-])cc2)o1
not listed: [1] | [3] | [4] | [5]
inactive: all other assays above

CN(C)CCOC(C)(c1ccccc1)c1ccccn1 (stereo unspecified)
inactive: [1] | [2] | [3] | [6]

CCCCN(CCCC)CC(O)c1cc(Cl)cc2c1-c1ccc(Cl)cc1/C2=C/c1ccc(Cl)cc1 (stereo unspecified)
inactive: [1] | [2] | [3]

CCN(CC)CCNC(=O)c1cc(Cl)c(N)cc1OC
not listed: [3]
inactive: all other assays above

O=C1NC(=O)[C@@]2(CCOc3ccc(F)cc32)N1
inactive: [1] | [2] | [3]

CCCCC/C(C=O)=C\c1ccccc1
inactive: [7] | [3]

CC(CN(C)C)CN1c2ccccc2CCc2ccccc21 (stereo unspecified)
inactive: [1] | [2] | [3] | [6]

C[C@H](NC(CCc1ccccc1)C(=O)O)C(=O)N1CCC[C@H]1C(=O)O (stereo partly specified)
inactive: [1] | [2] | [3]

CCCn1cnc2c1c(=O)n(CCCCC(C)=O)c(=O)n2C
inactive: [1] | [2] | [3] | [6]

C[C@@H]1C[C@H]2[C@@H]3C[C@H](F)C4=CC(=O)C=C[C@]4(C)[C@@]3(F)[C@@H](O)C[C@]2(C)[C@@]1(O)C(=O)CO
inactive: [7] | [8] | [11] | [12] | [3] | [4] | [5]

O=c1cc[nH]c(=S)[nH]1
inactive: [7] | [8] | [9] | [10] | [12]

CC(C)C(=O)c1c(C(C)C)nn2ccccc12
inactive: [1] | [2] | [3] | [6]

CNCCC(Oc1ccc(C(F)(F)F)cc1)c1ccccc1 (stereo unspecified)
inactive: [1] | [2] | [3] | [6]

CCN(CC)CCOC(=O)C1(C2CCCCC2)CCCCC1
inactive: [1] | [2] | [3] | [6]

O=C(O)CN1C(=O)c2cccc3cccc(c23)C1=O
inactive: [10] | [12]
active: [7] 3.69 µM

C[C@]12CC[C@@H]3c4ccc(O)cc4CC[C@H]3[C@@H]1CCC2=O
inactive: [1] | [2] | [3] | [6]

CNCCCC1c2ccccc2C=Cc2ccccc21
active: [1] 56.2 µM | [2] 26.7 µM
